In PubChem BioAssay:
Activity calls are given as the source filed them. The rule behind the calls is not given here.

assay: P. aeruginosa biofilm formation inhibitors, primary screen, strain PAO1, LB-PBS medium, absorbance 600 nm (AID 1176); note: test concentration not given here; conditions: P. aeruginosa PAO1 growth/biofilm, A600, 12 h; higher = more signal

z-score, inactive:
O=C1O[C@@H](c2ccccc2)[C@@H](c2ccccc2)N2[C@@H](c3ccc(O)cc3)[C@]3(C(=O)Nc4ccc(C#CCCO)cc43)[C@@H](C(=O)Nc3nc4ccccc4s3)[C@H]12 0.513
C=CCOC(=O)[C@@H]1[C@H]2C(=O)O[C@H](c3ccccc3)[C@H](c3ccccc3)N2[C@H](c2ccc(OCCOC(=O)[C@H]3C[C@H]4C(=O)N[C@@H](CCCCN(C)C)C(=O)N4[C@H]3c3cccc(OCCO)c3)cc2)[C@@]12C(=O)Nc1ccc(I)cc12 2.57
Cc1c(NC(=O)/C(C#N)=C/C=C/c2ccc(N(C)C)cc2)c(=O)n(-c2ccccc2)n1C -0.103
O=C1C2C=CC(C(O)c3cc(C(F)(F)F)cc(C(F)(F)F)c3)N(Nc3ccc([N+](=O)[O-])cc3)C2C(=O)N1c1ccccc1 (stereo not given) 1.07
O=C1NC(=O)C2C1C=CC(C(O)c1cc(C(F)(F)F)cc(C(F)(F)F)c1)N2Nc1ccc(Cl)cc1Cl (stereo not given) 1.43
CO[C@H]1O[C@H](CO)[C@@H](OC(=O)Nc2ccccc2-c2ccccc2)[C@H](OC(=O)Nc2ccc3c(c2)OCO3)[C@@H]1OC(=O)Nc1ccc2c(c1)OCO2 1.86
Cc1ccc(F)cc1S(=O)(=O)N[C@@H]1CCN(Cc2ccc(Oc3ccccc3)cc2)C1 -0.177
CCOC(=O)C1=CC[C@@H](c2ccccc2)N(S(=O)(=O)c2ccc(C)cc2)C1 0.465
Cc1ccc(S[C@]2(C(=O)NCC(F)(F)F)CC(=O)N(Cc3ccccc3)[C@@H]2c2ccc(CO)cc2)cc1 -0.131
CC(C)CNC(=O)[C@@H]1c2ccccc2C(=O)N(Cc2cc(F)cc(C(F)(F)F)c2)[C@H]1c1ccc(CO)cc1 0.801
CCN(CC)c1ccc(N2CC=CC34O[C@@H]5/C=C\CCC(C)OC(=O)C5[C@H]3C(=O)N(CCO)[C@@H]4C2=O)cc1 (stereo not given in full) -0.593
COc1ccccc1CN1C(=O)c2ccccc2[C@@H](C(=O)NC(C)C)[C@@H]1c1ccc(CO)cc1 -0.963
[N-]=[N+]=NCc1ccccc1[C@H]1OC(c2ccc(OCCCO)cc2)=N[C@@]1(CCS(=O)(=O)c1ccccc1)C(N)=O 0.274
C=CCOC(=O)[C@@H]1[C@H]2C(=O)O[C@H](c3ccccc3)[C@H](c3ccccc3)N2[C@H](c2ccc(OCCOC(=O)[C@H]3C[C@H]4C(=O)N[C@@H](CCCC[N+](C)(C)C)C(=O)N4[C@H]3c3ccc(O)cc3)cc2)[C@@]12C(=O)Nc1ccc(I)cc12 2.01
C=C(CCCC)/C(=C/C[C@@H](OC(C)=O)c1ccc(CO)o1)c1cc(C(=O)OC)ccc1OC 1.23
CC(C)C(O)C1C=CC2C(=O)N(C)C(=O)C2N1N(c1ccccc1)c1ccccc1 (stereo not given) 0.186
C=CCNC(=O)[C@@H]1[C@H]2C(=O)O[C@H](c3ccccc3)[C@H](c3ccccc3)N2[C@H](c2ccc(OCCO)cc2)[C@@]12C(=O)N(C(=O)OCCOC)c1ccc(C#CC3=CCCCC3)cc12 2.17
COCCOC(=O)N1C(=O)[C@@]2(c3cc(C#Cc4ccc(OC)cc4)ccc31)[C@H](C(=O)N1CCCCCCC1)[C@H]1C(=O)O[C@H](c3ccccc3)[C@H](c3ccccc3)N1[C@@H]2c1ccc(O)cc1 0.721
COC(=O)Cn1c(C(=O)N2CCCC2)cc2c1C[C@H]1CN(C(=O)c3ccccc3)[C@@](Cc3ccc(F)cc3)(C(=O)OC)[C@@H]21 0.756
NCCCCCNC(=O)[C@@H]1C[C@@H]2C(=O)N[C@@H](CCCCN)C(=O)N2[C@@H]1c1cccc(OCCO)c1 -0.105
Cc1ccc(S[C@]2(C(=O)NC(C)C)CC(=O)N(Cc3ccccc3C(F)(F)F)[C@@H]2c2ccc(CO)cc2I)cc1 0.27
COCCOC(=O)N1C(=O)[C@@]2(c3cc(C#CC4(O)CCCCCC4)ccc31)[C@H](C(N)=O)[C@H]1C(=O)O[C@H](c3ccccc3)[C@H](c3ccccc3)N1[C@@H]2c1ccccc1OCCO 1.68
C=CC[C@H](OC(=O)Nc1ccc(OC)cc1)c1ccc(O)c2ccccc12 1.82
COCC(=C=CC[C@H](O)c1cccc(OCCO)c1)C[C@H](O)c1ccccn1 0.437
C=CC[C@@]1(C(=O)N2CCCCC2)N=C(c2ccc(OCCCO)cc2)O[C@@H]1c1ccccc1 -0.441
COCCCNC(=O)[C@@H]1c2ccccc2C(=O)N(Cc2ccccc2C(F)(F)F)[C@H]1c1ccc(CO)cc1 -0.727
COc1ccc([Si](C)(C)[C@H]2[C@H](CCO)O[C@@]3(C(=O)N(Cc4cccc(N5CCCCC5=O)c4)c4ccccc43)[C@@H]2C)cc1 0.969
O=C1C[C@@](C(=O)NCC(F)(F)F)(c2ccc([N+](=O)[O-])cc2)[C@@H](c2ccc(CO)cc2)N1C1CCCCC1 0.416
COC(=O)[C@@]1(Cc2ccc(OC)cc2)[C@H]2c3cc(C(=O)N(C)C)n(CCc4c[nH]c5ccc(O)cc45)c3C[C@H]2CN1C(=O)c1ccccc1 0.15
CC(C)c1ccc(NN2C(C(O)c3ccco3)C=CC3C(=O)N(c4ccccc4)C(=O)C32)cc1 (stereo not given) 1.07
COC(=O)[C@@]1(Cc2ccc(OC)cc2)[C@H]2c3cc(C(=O)N(C)C)n(Cc4nc5ccccc5[nH]4)c3C[C@H]2CN1C(=O)c1ccccc1 -0.0982
CN1C(=O)[C@@]2(CCS(=O)(=O)c3ccccc3)N=C(c3ccc(OCCCO)cc3)O[C@H]2c2ccccc21 -0.469
O=C1O[C@@H](c2ccccc2)[C@@H](c2ccccc2)N2[C@@H](c3ccc(O)cc3)[C@]3(C(=O)Nc4ccccc43)[C@@H](C(=O)Nc3nc4ccccc4s3)[C@H]12 2.43
CC(C)NC(=O)[C@@]1(C)c2ccccc2C(=O)N(C(C)C)[C@H]1c1ccc(CO)cc1 0.972
COC(=O)[C@@]1(Cc2ccccc2)[C@H]2c3cc(C(=O)N4CCCC4)[nH]c3C[C@H]2CN1C(=O)c1ccccc1 0.026
